# High-throughput results: PubChem BioAssay, Broad Institute
# An excerpt weighted towards active compounds, which were near 2.8% of everything screened.
# dFosB act – activators of delta FosB homodimer, primary screen, biochemical, fluorescence polarization, TAMRA-CDK5 oligo, single point; purified delta FosB; percent of positive-control signal above neutral wells; activation, % at 25 µM; 340,000 tested, 0.99% active; AID 493131, 2011;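 active = mean activation above about 17%, with every replicate also reaching it, limit read from the data, passing the limit was not always enough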
# Target sequence (P13346 whole entry, looked up): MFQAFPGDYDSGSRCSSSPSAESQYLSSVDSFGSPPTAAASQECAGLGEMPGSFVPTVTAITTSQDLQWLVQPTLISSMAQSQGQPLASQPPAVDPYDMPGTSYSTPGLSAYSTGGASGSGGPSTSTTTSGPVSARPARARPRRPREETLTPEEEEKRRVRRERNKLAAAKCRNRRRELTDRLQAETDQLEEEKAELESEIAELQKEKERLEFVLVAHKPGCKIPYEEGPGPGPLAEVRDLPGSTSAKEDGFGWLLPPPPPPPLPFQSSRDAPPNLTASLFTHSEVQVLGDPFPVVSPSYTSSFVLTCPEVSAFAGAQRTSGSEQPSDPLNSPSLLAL
# PvdQ inh – P. aeruginosa PvdQ acylase inhibitors, primary screen, biochemical, fluorescence, plate reader and imaging, single point; purified PvdQ acylase; PvdQ acylase [Pseudomonas aeruginosa LESB58]; inhibition, % at 10 µM; 340,000 tested, 0.063% active; in the data active = inhibition above about 30%, passing the limit was not always enough;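 note: 0% = vehicle neutral wells and 100% = reference inhibitor wells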
# PglD inh – C. jejuni PglD acetyltransferase inhibitors, primary screen, biochemical, DTNB colorimetric, single point | UDP-N-acetylbacillosamine N-acetyltransferase PglD (Campylobacter jejuni) | 360,000 tested, 0.098% active | AID 602405, 2012 | purified PglD enzyme, DTNB colorimetric CoA detection | inhibition, % at 12.5 µM; in the data active = inhibition above about 16%, passing the limit was not always enough
# CDK5 inh – inhibitors of human CDK5/p35 kinase, primary screen, biochemical, single concentration. Recombinant CDK5/p35, ADP-Glo luminescence, 60 min. inhibition, % at 10 µM. AID 488839, 2010. 330,000 tested, 0.01% active. Cyclin-dependent kinase 5 (Homo sapiens) + Cyclin-dependent kinase 5 activator 1 (Homo …;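 active = highest replicate inhibition of at least 50% and at least 75% of replicates reaching 50%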;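 note: plate controls were DMSO neutral control for no effect and GW8510 at 10 µM for full effect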
# FGF22 binding – binders of human FGF22 protein, primary screen, FGF22 synaptogenesis inhibitor project, biophysical, thermal shift, single point; recombinant FGF22 thermal shift, SYPRO orange fluorescence; percent of sucrose octasulfate shift, DMSO zero; activity (Tm shift, normalised), % at 9.99 µM; 340,000 tested, 1.5% active; AID 651658, 2012;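 active = mean Tm shift, scaled 0 neutral to 100 positive control, at about 1.3% or above, every replicate too, limit read from the data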
# Target sequence (Q9HCT0 whole entry, looked up): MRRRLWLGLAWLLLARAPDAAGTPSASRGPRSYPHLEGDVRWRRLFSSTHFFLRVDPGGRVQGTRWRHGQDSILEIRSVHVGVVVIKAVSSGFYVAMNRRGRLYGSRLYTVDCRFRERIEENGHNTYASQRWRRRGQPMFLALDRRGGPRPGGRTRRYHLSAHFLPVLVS
# SIRT5 block – SIRT5 desuccinylase inhibitors, primary screen, biochemical, fluorescence imaging, single point, set 5; inhibition, % at 15 µM; 330,000 tested, 1.1% active; Purified SirT5, succinyl-peptide AMC, trypsin-coupled fluorescence; NAD-dependent protein deacylase sirtuin-5, mitochondrial (Homo sapiens), Q9NXA8; in the data active = inhibition above about 15%
# The depositor's hits bear a star; nt = no result given.
SMILES,dFosB act,PvdQ inh,PglD inh,CDK5 inh,FGF22 binding,SIRT5 block
COc1ccc(-c2cn(CC[C@@H]3CC[C@H](NC(=O)Nc4ccc(F)cc4)[C@H](CO)O3)nn2)cc1,nt,nt,nt,nt,0.7,3.0
CN(c1ccccc1)S(=O)(=O)c1cccc(NC(=O)c2cc(=O)c3ccccc3o2)c1,1.0,-8.9,nt,-0.5,43.4*,-2.8
COc1cc2ccc3c(CCN(C)C)cc(OC)c(OC)c3c2cc1OC,-1.8,7.6,16.1,2.7,-0.2,0.2
C[C@@H]1CN([C@@H](C)CO)C(=O)c2cc(C#CC3CCCCC3)cnc2O[C@@H]1CN(C)C(=O)Nc1ccccc1,nt,nt,-0.3,nt,-0.1,16.4*
C[C@H](CO)N1C[C@H](C)[C@H](CN(C)C(=O)c2ccccc2)OCCCC[C@H](C)Oc2ccc(NC(=O)C3CCCCC3)cc2C1=O,nt,nt,-0.8,nt,0.0,-0.1
Cc1cc(N/N=C/c2cccc(F)c2)nc(NCc2ccccc2)n1,33.5*,4.7,nt,1.2,0.1,2.7
Cc1noc(C)c1NC(=O)N(C)C[C@@H]1OCCCC[C@H](C)Oc2ccc(NC(=O)Nc3ccc(F)cc3)cc2C(=O)N([C@@H](C)CO)C[C@@H]1C,nt,nt,-1.2,nt,-0.9,31.2*
Cc1ccc(SCCNC(=S)Nc2ccc(C)c(C)c2)cc1,-9.9,-24.0,-0.3,-0.4,nt,nt
C/C=C/c1ccc([C@@H]2[C@H](CO)N(CC3CCOCC3)C23CN(C(=O)COC)C3)cc1,nt,nt,nt,nt,nt,2.5
Cc1ccc(S(=O)(=O)N(C)C[C@@H]2Oc3ccc(NC(=O)Nc4c(C)noc4C)cc3C(=O)N([C@H](C)CO)C[C@@H]2C)cc1,nt,nt,0.9,nt,-0.3,15.6*
O=C(NC1CCCC1)[C@@H]1[C@@H](CO)[C@@H]2Cn3c(cccc3=O)[C@H]1N2CC1CCCC1,nt,nt,-2.1,nt,-0.4,0.8
CCCC(=O)Nc1ccc2c(c1)C(=O)N(C)C[C@H](OC)[C@H](C)CN(S(=O)(=O)c1cn(C)cn1)[C@@H](C)CO2,nt,nt,0.8,nt,0.0,-1.1
COCC#Cc1ccc2c(c1)O[C@@H](CN(C)C(=O)Nc1ccc(OC)cc1)[C@@H](C)CN([C@H](C)CO)S2(=O)=O,nt,nt,0.6,nt,0.6,-0.2
CC(/C=C1\SC(=S)N(c2ccc(C(=O)O)cc2)C1=O)=C\c1ccccc1,-12.2,-9.8,nt,-1.3,0.1,34.4*
Nc1ccc(C(=O)Nc2ccc3nc(-c4cccnc4)[nH]c3c2)cc1,2.0,5.8,3.7,-0.5,nt,nt
Oc1ccc(C[C@H]2CNC(=S)N2CC2CCCN2C[C@H](Cc2ccc(O)cc2)N2C[C@H](Cc3ccccc3)N(CC3CCCCC3)C2=S)cc1 (some centres not stated),49.2*,-5.5,-5.9,2.9,-0.1,-2.3
CCN1C[C@@H]2[C@@H]3C(=O)N(Cc4ccccc4)C(=O)[C@@H]3[C@](Cc3ccccc3)(C1=O)N2C(=O)c1ccc(C)cc1,-5.7,-11.7,3.2,-0.2,0.2,16.8*
CC1C/C(=N/Nc2nc3ccccc3[nH]2)CC(C)(C)C1 (configuration not stated),7.2,-8.6,nt,1.4,43.4*,-2.2
C[C@H]1CN([C@@H](C)CO)C(=O)Cc2cc(NC(=O)CCN3CCOCC3)ccc2O[C@H]1CN(C)CC1CCCCC1,nt,nt,-3.0,nt,0.0,20.3*
CC(C)N1CCc2c(sc(NC(=O)c3ccc(C(=O)c4ccccc4)cc3)c2C(N)=O)C1,29.2*,-4.2,8.1,0.9,-0.2,-3.3
CNC(=O)CSc1nnc(-c2ccco2)n1-c1ccccc1,3.3,-19.7,1.5,-2.5,-0.1,101.3*
CCOC(=O)N1CCC(NCCNC(=O)c2ccco2)CC1,-9.1,-2.5,2.7,0.3,44.0*,-2.0
Cc1ccc(S(=O)(=O)N(C)C[C@H]2Oc3ccc(NC(=O)Cn4cnnn4)cc3CC(=O)N([C@H](C)CO)C[C@H]2C)cc1,nt,nt,-0.7,nt,0.0,-1.8
C[C@@]12C(=O)Nc3ccc(Br)cc3C(=O)N1[C@H]1c3cc(Cl)ccc3OC[C@@H]1[C@@H]2c1ccccc1,24.6*,4.2,0.8,0.5,nt,nt
CC(=O)c1ccc(NC(=O)CSc2nnc(Cn3cnc4ccccc43)o2)cc1,-5.5,-7.9,-0.3,1.0,43.4*,-0.3
SMILES,dFosB act,PvdQ inh,PglD inh,CDK5 inh,FGF22 binding,SIRT5 block
N#C[C@@H]1[C@@H](c2ccccc2-c2ccccc2)[C@H](CO)N1C(=O)NC1CCCCC1,nt,nt,nt,nt,nt,8.3
CCCNC(=O)C1(C)CCCN(Cc2cccc(Oc3ccccc3)c2)C1 (configuration not stated),nt,nt,-4.5,nt,0.1,20.4*
Cc1ccc(-c2cnc3c(c2)C(=O)N([C@@H](C)CO)C[C@H](C)[C@@H](CN(C)S(C)(=O)=O)O3)cc1,nt,nt,-5.1,nt,-0.3,-10.7
COc1cc2c(cc1OC)C(c1ccc(Cl)cc1)CC(=O)N2 (configuration not stated),3.6,1.7,-8.7,0.6,-0.3,17.2*
Cc1cc(N/N=C/c2ccccc2)nc(NCc2ccccc2)n1,37.9*,-3.3,-0.6,0.1,-1.0,-6.9
CCOC(=O)N1CCN(C(=O)CCCn2c(=O)[nH]c3ccccc3c2=O)CC1,5.2,1.2,-3.7,0.6,nt,nt
Cc1sc(NC(=O)CS(=O)(=O)c2ccccc2)c(C(N)=O)c1C,6.7,-8.9,-2.0,-0.2,8.3*,1.5
CC[n+]1c(-c2ccccc2)csc1Nc1c(C)n(C)n(-c2ccccc2)c1=O,-3.4,-3.7,nt,2.4,-0.4,21.2*
CCCCC(=O)N1CCCC(c2nc(-c3cccc(OC)c3)no2)C1 (configuration not stated),-5.6,-13.8,-2.9,0.6,43.3*,-2.6
COc1ccc2c(c1OC)C(=O)N(c1ccc(O)cc1)C2=O,5.8,-7.4,nt,-1.0,43.2*,-0.8
COc1ccc(NC(=S)NNC(=O)CNc2ccc(Cl)cc2)cc1,-5.4,-10.8,nt,-1.5,1.4*,0.0
Cc1nc2cc(C(=O)N3CCc4ccccc43)ccc2n1-c1ccc(F)c(F)c1,-4.7,0.5,-3.3,-1.4,0.3,16.0*
Fc1cccc(NC(=S)N2CCCC2)c1,-10.0,4.5,nt,-1.8,0.0,15.2*
Cc1ccccc1C(=O)N1CCN(c2ccc(NC(=O)c3ccccc3[N+](=O)[O-])cc2)CC1,1.5,1.5,nt,1.5,0.4,19.2*
CCN(CC)N=Nc1ccc(S(N)(=O)=O)cc1,-5.1,-11.3,nt,1.1,0.1,17.8*
O=C(Cc1ccccc1)Nc1cccc([N+](=O)[O-])c1,4.6,-0.4,-11.6,1.7,-0.3,-8.8
CC(=O)Nc1ccc2nc(NC(=O)COc3ccccc3)sc2c1,-1.4,-17.9,-0.3,-0.2,-0.3,-0.2
O=C(NC1CCN(Cc2ccccc2)CC1)c1ccc(Cn2c(=S)[nH]c3ccc(N4CCOCC4)cc3c2=O)cc1,34.2*,-16.8,1.5,-0.2,-0.1,-3.2
